Test results published in PubChem BioAssay AID504333 (National Center for Advancing Translational Sciences (NCATS), 2011).
Where “and” joins values, the source holds several entries; their conditions need not be identical. Identical values can stand only once. Hit rate of the full screen: of about 360,000 compounds, about 16,000 (4.4%) were called active. Where a call stands in place of a potency, no number is given. Another 9% or so got no clear call; they are omitted. The sample holds actives, similar compounds and a random draw of the others, so the mix is not that of the screen. The call rests on the fitted dose curve; in most records, active means well fitted inhibition curve with a large enough effect; inconclusive means small, poorly fitted or top-dose-only effect; inactive means no such curve, though single readings can be large or run the other way. More than one record can exist for a structure, and the calls need not agree.

The compounds below were run against Bromodomain adjacent to zinc finger domain protein 2B (Homo sapiens) (UniProt Q9UIF8) (assay: qHTS Assay for Inhibitors of BAZ2B). Conditions: AlphaScreen BAZ2B-H3K14Ac peptide displacement; series mostly up to 114 µM.
Outline: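 In this displacement format the biotinylated H3(5-23) peptide acetylated at Lys14 serves as ligand at 50 nM, with BAZ2B at 50 nM in PBS pH 7.4 containing 0.01% Tween-20. Donor and acceptor beads are 10 ug/mL final.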
Further: nearly all actives have a fitted effect of over 60% in size.
Potency means the concentration at half of the fitted maximal effect.

Chain of Bromodomain adjacent to zinc finger domain protein 2B (Homo sapiens) (Q9UIF8 whole entry, looked up, the tested form may be a part): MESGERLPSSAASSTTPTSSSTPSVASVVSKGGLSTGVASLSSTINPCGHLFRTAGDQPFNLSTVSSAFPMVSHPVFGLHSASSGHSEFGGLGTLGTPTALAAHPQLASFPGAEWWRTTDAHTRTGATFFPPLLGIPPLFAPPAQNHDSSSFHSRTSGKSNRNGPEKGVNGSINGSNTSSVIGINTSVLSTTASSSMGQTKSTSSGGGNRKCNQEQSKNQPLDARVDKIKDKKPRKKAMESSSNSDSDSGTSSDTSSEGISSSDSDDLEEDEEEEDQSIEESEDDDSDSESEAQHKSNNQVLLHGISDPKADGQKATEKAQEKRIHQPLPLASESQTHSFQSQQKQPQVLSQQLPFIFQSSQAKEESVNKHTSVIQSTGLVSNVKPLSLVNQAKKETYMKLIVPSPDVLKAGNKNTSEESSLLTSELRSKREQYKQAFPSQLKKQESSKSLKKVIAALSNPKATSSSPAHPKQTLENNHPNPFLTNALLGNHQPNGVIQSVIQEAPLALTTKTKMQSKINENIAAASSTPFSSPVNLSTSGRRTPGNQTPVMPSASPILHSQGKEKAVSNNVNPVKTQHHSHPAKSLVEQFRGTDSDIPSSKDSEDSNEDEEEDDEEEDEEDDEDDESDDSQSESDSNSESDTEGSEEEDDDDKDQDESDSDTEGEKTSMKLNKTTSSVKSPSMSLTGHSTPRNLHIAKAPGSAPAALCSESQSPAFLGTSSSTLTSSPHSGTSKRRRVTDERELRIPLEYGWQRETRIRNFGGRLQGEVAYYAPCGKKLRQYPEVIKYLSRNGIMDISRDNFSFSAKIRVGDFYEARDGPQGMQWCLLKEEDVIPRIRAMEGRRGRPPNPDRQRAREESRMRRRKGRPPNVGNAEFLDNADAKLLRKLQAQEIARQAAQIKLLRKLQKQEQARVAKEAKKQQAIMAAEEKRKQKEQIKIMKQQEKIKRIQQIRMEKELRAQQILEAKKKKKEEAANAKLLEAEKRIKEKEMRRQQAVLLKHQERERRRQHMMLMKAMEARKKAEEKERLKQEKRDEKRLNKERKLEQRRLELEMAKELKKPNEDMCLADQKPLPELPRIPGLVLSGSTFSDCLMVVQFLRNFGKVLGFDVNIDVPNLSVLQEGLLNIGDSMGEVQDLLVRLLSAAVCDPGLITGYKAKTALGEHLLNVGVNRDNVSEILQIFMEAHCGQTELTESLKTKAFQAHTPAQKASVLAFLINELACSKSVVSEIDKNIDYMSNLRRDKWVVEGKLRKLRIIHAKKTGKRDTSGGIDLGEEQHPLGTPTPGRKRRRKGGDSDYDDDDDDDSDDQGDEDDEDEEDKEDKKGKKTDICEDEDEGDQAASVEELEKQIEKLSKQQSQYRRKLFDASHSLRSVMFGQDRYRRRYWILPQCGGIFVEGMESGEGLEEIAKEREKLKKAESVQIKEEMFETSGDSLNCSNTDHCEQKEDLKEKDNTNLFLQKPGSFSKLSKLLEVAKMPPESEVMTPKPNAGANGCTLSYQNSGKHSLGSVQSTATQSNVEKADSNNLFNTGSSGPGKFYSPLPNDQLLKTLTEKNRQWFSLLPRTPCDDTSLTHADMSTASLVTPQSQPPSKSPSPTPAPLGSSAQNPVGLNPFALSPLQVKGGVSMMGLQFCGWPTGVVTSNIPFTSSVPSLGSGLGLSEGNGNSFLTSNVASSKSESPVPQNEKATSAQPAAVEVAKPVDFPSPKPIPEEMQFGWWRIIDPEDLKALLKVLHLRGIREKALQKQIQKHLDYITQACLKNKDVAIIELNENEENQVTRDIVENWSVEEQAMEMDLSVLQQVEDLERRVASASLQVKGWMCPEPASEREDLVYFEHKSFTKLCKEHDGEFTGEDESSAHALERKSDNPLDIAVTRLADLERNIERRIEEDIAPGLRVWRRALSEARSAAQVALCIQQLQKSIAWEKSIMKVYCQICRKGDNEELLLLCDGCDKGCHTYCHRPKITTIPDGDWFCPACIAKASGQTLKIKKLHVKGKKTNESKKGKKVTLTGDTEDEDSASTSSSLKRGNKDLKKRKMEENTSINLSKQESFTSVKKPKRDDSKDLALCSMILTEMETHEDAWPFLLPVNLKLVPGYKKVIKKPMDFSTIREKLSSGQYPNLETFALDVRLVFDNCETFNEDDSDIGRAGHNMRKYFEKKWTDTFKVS

| SMILES | Potency |
| --- | --- |
| CCc1cccc(NC(=O)CSc2nccn2C)c1 | inactive |
| CC1(C(=O)NCCc2c[nH]c3ccccc23)C=CC2(CCCCC2)N1C(=O)c1ccccc1 (centres undefined) | inactive |
| CCCS(=O)(=O)Nc1cccc(-c2cn3ccsc3n2)c1 | inactive |
| COc1ccc(-c2csc(-c3c(N)c(C(=O)c4ccc(OC)c(OC)c4)n4ccccc34)n2)cc1 | inactive |
| CCOc1cc(CN2CCN(C(=O)CC(C)C)CC2)ccc1OC | inactive |
| Cc1ccc(-c2cnc(C3CC3)o2)cc1S(=O)(=O)Nc1cccc(C)c1C | inactive |
| CCn1c(C(=O)Nc2cc(Cl)ccc2C)cc2sc(Cl)cc21 | inactive |
| Cc1c(CCC(=O)O)c(=O)oc2c(C)c(OCc3ccccc3Cl)ccc12 | 70.8 µM (active) |
| Cc1ccc(Cl)cc1N1CCN(C(=O)C2CCC(CNS(=O)(=O)c3cccs3)CC2)CC1 (centres undefined) | inactive |
| Clc1cccc(Cl)c1OCCOCCNCc1ccccc1 | 56.2 µM (active) |
| CCc1nnc(NC(=O)CSc2nnc(Cc3ccccc3)n2-c2ccc(OC)cc2)s1 | inactive |
| COc1ccc(C2C(=O)N(C3CCCCCC3)CC(=O)N2CCc2ccc(Cl)cc2)cc1OC (centres undefined) | inactive |
| CCOC(=O)N1CCN(C(=O)CSc2nc(=O)n3cccc(C)c3n2)CC1 | inactive |
| CCOc1c(CNCc2ccc(C(=O)O)cc2)cccc1OC | inactive |
| CCc1ccccc1NC(=O)Cc1ccc(NC(=O)N2CCCCc3ccccc32)cc1 | inactive |
| CCOc1ccccc1NC(=O)c1ccc2c(c1)CCN2S(=O)(=O)c1ccc(C)cc1 | inactive |
| CCc1ccc(NC(=O)c2nn(-c3ccc(C)cc3)c(=O)n(C)c2=O)cc1 | inactive |
| O=[N+]([O-])c1ccccc1OCCCCN1CCCCC1 | inactive |
| O=C(Nc1cccnc1)c1ccc(Cl)cc1[N+](=O)[O-] | inactive |
| O=C1CC(c2nnc(Cc3ccc(Cl)cc3)o2)CN1c1ccccc1 (centres undefined) | inactive |
| Cc1nn(-c2ccc(N3CCCCC3)nn2)c(C)c1CCC(=O)NCc1ccc(F)cc1 | 79.4 µM (active) |
| O=C(CN1c2ccccc2S(=O)(=O)c2ccccc21)Nc1cccc(C(F)(F)F)c1 | inactive |

| SMILES | Potency |
| --- | --- |
| Cc1cc(OCC(=O)Nc2ncn[nH]2)c(C)c(C)c1Br | inactive |
| CCOC(=O)C1CCCN(C(=O)c2ccc(-n3ccc4ccccc43)s2)C1 (centres undefined) | inactive |
| Cc1cccc(NC(=O)N2CCC(CN3CCc4ccccc4C3)CC2)c1C | inactive |
| CCc1cc2c(cc3c(=O)n(CC(=O)N4CCN(c5cc(Cl)ccc5C)CC4)ncn32)s1 | inactive |
| Cc1cc2c(cc1S(=O)(=O)CCC(=O)Nc1ccc(OC(F)(F)F)cc1)OCC(=O)N2 | inactive |
| CC(=C1C(=O)c2ccccc2C1=O)N1CCN(c2ccccn2)CC1 | inactive |
| Cc1ccccc1OCC(=O)Nc1nnc(S(=O)(=O)N2CCCC2)s1 | inactive and 3.55 µM (active) |
| CCCN1CCc2nc(N3CCN(C)CC3)ncc2C1 | inactive |
| CCOc1ccc(CNC(=O)C2CCN(c3nnc(-n4cccc4CNc4ccc(C)cc4)s3)CC2)cc1OC | inactive |
| COC(=O)c1ccc(NC(=O)c2cnn(-c3ccc(Cl)cc3)c2C2CCN(C(=O)OC(C)(C)C)CC2)cc1 | inactive |
| Cc1ccc(Cl)cc1N1CCN(S(=O)(=O)c2cc3[nH]c(=O)c(=O)[nH]c3cc2C)CC1 | inactive |
| C=CCN(CC=C)CCOc1ccccc1[N+](=O)[O-] | 39.8 µM (active) |
| CCOc1ccc(C2c3[nH]c4ccccc4c3CCN2Cc2cccn2-c2ncccn2)cc1 (centres undefined) | 28.2 µM (active) |
| COc1cccc(N2CCN(S(=O)(=O)c3cc(Br)cc4c3N(C(=O)C3CC3)CC4)CC2)c1 | inactive |
| CN1CCN(c2ccc(NC(=O)c3ccccc3)cc2)CC1 | inactive |
| CCN(c1ncnc2c1cnn2-c1ccc(C)cc1)C1CCCCC1 | inactive |
| Cc1ccc(C(=O)Nc2nnc(C3=COCCO3)o2)cc1C | 50.1 µM (active) |
| CN(C)CCCn1c(SCc2ccc(Cl)cc2)nnc1-c1ccncc1 | 56.2 µM (active) |
| CCCCN1CC(c2nc3ccccc3n2CCCCOc2ccc(C)cc2C)CC1=O (centres undefined) | inactive |
| CCN1CCN(c2cc(C)c3cc(NC(=O)c4cc(Cl)ccc4OC)ccc3n2)CC1 | inactive |
| N#Cc1c(Cl)nc(-c2cccnc2)nc1-c1ccccc1 | 70.8 µM (active) |
| Cc1cccc(C(=O)Nc2nnc(S(=O)(=O)N3CCCCCC3)s2)c1 | inactive |

| SMILES | Potency |
| --- | --- |
| O=C(CSc1nnc(-c2ccncc2)n1-c1ccccc1)Nc1ccc(Cl)c(Cl)c1 | inactive |
| O=C(c1cccc(Cl)c1)N1CCN(CCc2ccncc2)CC1 | inactive |
| COc1ccc(-c2nnc(SCC(=O)NC3CCCCC3)o2)cc1OC | inactive |
| CCn1cc(NC(=O)Nc2ccc(OC)c(OC)c2)c(C(N)=O)n1 | inactive |
| CCN1CCN(CCCCOc2ccccc2F)CC1 | 50.1 µM (active) |
| CC(=O)Nc1cccc(/C(C)=N/NC(=O)c2c(-c3ccccc3Cl)noc2C)c1 | inactive |
| CCOC(=O)c1cc2c(=O)n3ccccc3nc2n(CC2CCCO2)c1=NC(=O)c1ccccc1Br (centres undefined) | inactive |
| Oc1ccccc1CN1CCN(C(c2ccccc2)c2ccccc2)CC1 | 50.1 µM (active) |
| Cc1cccc(C)c1NC(=O)CNC(=O)c1ccc2c(c1)OCCO2 | inactive |
| CCN1C(=S)N[C@@H](c2cccc(C(F)(F)F)c2)C(C(=O)OC)=C1C | 50.1 µM (active) |
| Cc1cc(C)c(NC(=O)CCc2c(C)nc3c(c(C)nn3C(C)(C)C)c2C)c(C)c1 | inactive |
| Cc1ccc(Nc2c(-c3ccc(Cl)cc3)nc3sccn23)c(C)c1 | 28.2 µM (active) |
| COc1ccc(N2CCN(C(=O)C3CCCN(C(=O)c4cc5sccc5n4C)C3)CC2)cc1 (centres undefined) | 39.8 µM (active) |
| CC(C)Oc1ccc(NC(=O)c2cc3ccccc3o2)cc1 | inactive |
| COc1ccc2c(CNCCc3ccccc3C)c(C(=O)O)n(Cc3ccccc3C)c2c1 | inactive |
| Cc1ccc(OCCCC(=O)Nc2ccc(S(=O)(=O)Nc3cc(C)nc(C)n3)cc2)cc1 | inactive |
| Cc1c(C)n(Cc2ccc(Cl)cc2)c2ccc(C(=O)NCCc3ccc(S(N)(=O)=O)cc3)cc12 | inactive |
| Cc1ccc(NC(=O)CCC(=O)N/N=C/c2ccco2)c(C)c1 | inactive |
| COc1ccc2oc(=N)c(C(=O)Nc3ccc(Br)cc3)cc2c1 | inactive |
| Cc1oc2cc(Br)c(O)c(Br)c2c1C(=O)c1ccccc1 | inactive |
